# Key:
# Assay in all cases: thermal shift delta Tm vs DMSO control; higher = stronger stabilization (binding)
# Settings in all cases: 12.5 µM; protein concentration 2 µM
# [1] = system: LOC_OS01G01410-cb001
# Procedure, shortened: (§1)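 Thermal shift values come from differential scanning fluorimetry on purified rice kinase domains made in E. coli, with melting temperatures obtained from Boltzmann fits. Samples of 19.5 μl held 2 μM kinase, 100 mM potassium phosphate pH 7.5, 150 mM NaCl, 10% glycerol, 5 × SYPRO Orange and compound in DMSO, and were heated from 25°C to 95°C at 0.05°C/s. Each shift is a triplicate mean relative to the DMSO-only protein sample.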
# [2] = system: LOC_OS01G02750-cb003
# Procedure, shortened: as §1
# [3] = system: LOC_OS01G10900-cb004
# Procedure, shortened: as §1
# [4] = system: LOC_OS01G13800-cb001
# Procedure, shortened: as §1
# [5] = system: LOC_OS01G14860-cb001
# Procedure, shortened: as §1
# [6] = system: LOC_OS01G21960-cb002
# Procedure, shortened: as §1
# [7] = system: LOC_OS01G39600-cb002
# Procedure, shortened: as §1
# [8] = system: LOC_OS01G48390-cb002
# Procedure, shortened: as §1
# [9] = system: LOC_OS01G51400-cb002
# Procedure, shortened: as §1
# [10] = system: T1, LOC_OS01G52050-cb004
# T1 sequence (whole entry): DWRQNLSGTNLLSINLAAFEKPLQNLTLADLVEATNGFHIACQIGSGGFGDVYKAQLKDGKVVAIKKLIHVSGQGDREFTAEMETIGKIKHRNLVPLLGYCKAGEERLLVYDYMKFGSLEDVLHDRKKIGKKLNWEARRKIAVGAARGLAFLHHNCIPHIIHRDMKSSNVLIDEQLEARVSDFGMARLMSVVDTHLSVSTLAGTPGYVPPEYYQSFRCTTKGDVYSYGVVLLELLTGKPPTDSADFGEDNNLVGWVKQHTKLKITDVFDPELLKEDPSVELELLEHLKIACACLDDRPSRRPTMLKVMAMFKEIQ
# Procedure, shortened: as §1
# [11] = system: LOC_OS01G57100-cb003
# Procedure, shortened: as §1
# [12] = system: LOC_OS01G60330-cb001
# Procedure, shortened: as §1
# [13] = system: LOC_OS01G60700-cb002
# Procedure, shortened: as §1
# [14] = system: LOC_OS01G63280-cb003
# Procedure, shortened: as §1
# [15] = system: LOC_OS01G67340-cb003
# Procedure, shortened: as §1
# [16] = system: LOC_OS01G70970-cb002
# Procedure, shortened: as §1
# [17] = system: LOC_OS02G07810-cb001
# Procedure, shortened: as §1
# [18] = system: LOC_OS02G08530-cb003
# Procedure, shortened: as §1
# [19] = system: LOC_OS02G14120-cb001
# Procedure, shortened: as §1
# [20] = system: LOC_OS02G17970-cb001
# Procedure, shortened: as §1
# 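Further: purified Escherichia coli-expressed rice kinase domain construct.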
SMILES,thermal shift delta Tm [1] [°C],thermal shift delta Tm [2] [°C],thermal shift delta Tm [3] [°C],thermal shift delta Tm [4] [°C],thermal shift delta Tm [5] [°C],thermal shift delta Tm [6] [°C],thermal shift delta Tm [7] [°C],thermal shift delta Tm [8] [°C],thermal shift delta Tm [9] [°C],thermal shift delta Tm [10] [°C],thermal shift delta Tm [11] [°C],thermal shift delta Tm [12] [°C],thermal shift delta Tm [13] [°C],thermal shift delta Tm [14] [°C],thermal shift delta Tm [15] [°C],thermal shift delta Tm [16] [°C],thermal shift delta Tm [17] [°C],thermal shift delta Tm [18] [°C],thermal shift delta Tm [19] [°C],thermal shift delta Tm [20] [°C]
COc1ccc(-c2ccc3c(N4CCOC[C@@H]4C)nc(N4CCOC[C@@H]4C)nc3n2)cc1CO,0.54,0.23,0.08,0.21,0,-0.12,-0.26,0.01,-0.16,0.06,0.87,0.93,0.64,-0.13,-0.69,0.1,0.28,0.31,-1.22,-0.06
O=C(Cc1ccc(-c2ccc(OCCN3CCOCC3)cc2)cn1)NCc1ccccc1,0.29,-0.23,-0.03,-0.06,0.06,0.58,-1.02,0.31,0.06,-0.13,1.17,0.12,1.18,0.26,0.62,0.16,0.92,0.7,0.08,1.17
CCc1nc(C(N)=O)c(Nc2ccc(N3CCC(N4CCN(C)CC4)CC3)c(OC)c2)nc1NC1CCOCC1 [Gilteritinib (ASP2215)],4.13,2.42,2.14,0.93,2.59,3.21,2.87,1.66,0.63,8.54,4.25,11.5,1.96,1.07,4.03,5.09,1.35,5.51,13.1,1.65
COc1cc2ncc(-c3ccccc3)nc2cc1OC [Tyrphostin AG 1296],2.03,1.6,0.44,-0.26,0.28,0,0.47,0.55,0.63,1.69,0.4,3.29,1.32,1.35,1.24,0.75,-0.01,1.3,2.29,0.27
CC(C)NC(=O)COc1cccc(-c2nc(Nc3ccc4[nH]ncc4c3)c3ccccc3n2)c1,0.42,0.09,0.99,0.46,1.95,1.23,-0.3,0.33,-0.24,1.34,1.14,12.3,0.68,0.55,0.91,0.76,1.23,1.03,2.71,1.76
CC[C@@H]1C(=O)N(C)c2cnc(Nc3ccc(C(=O)NC4CCN(C)CC4)cc3OC)nc2N1C1CCCC1,1.63,-0.86,-0.01,-0.37,-0.16,0.05,0.36,-0.02,-0.01,0.06,0.75,2.55,0.69,-0.22,-0.4,0.34,0.2,1.93,0.27,0.02
CN1CC[C@H](c2c(O)cc(O)c3c(=O)cc(-c4ccccc4Cl)oc23)[C@H](O)C1 [Flavopiridol (Alvocidib)],0.72,0.39,0.16,0.35,4.54,1.94,1.37,0.03,-0.2,0.8,0.96,0.94,0.39,0.37,-0.01,1.4,0.63,1.53,1.28,-0.3
CCN1/C(=C/C(C)=O)Sc2ccc(OC)cc21,0.21,0.62,0.24,0.6,1.92,1.17,-0.62,0.54,0.02,-0.01,1.85,1.16,0.54,0.05,0.66,0.38,0.47,0.41,0.43,0.27
Cc1c(NC(=O)c2ccc(C(C)(C)C)cc2)cccc1-c1cn(C)c(=O)c(Nc2ccc(C(=O)N3CCOCC3)cc2)n1,0.18,0.71,-1.08,0.18,-0.01,0.66,2.2,0.86,0.2,-0.23,1.59,0.51,1.36,0.36,-0.03,0.22,0.9,0.31,0,0.66
CNc1nc(Nc2cnn([C@H]3CCN(C4COC4)C[C@@H]3F)c2Cl)ncc1C(F)(F)F,0.23,0.99,0.28,0.15,0.15,1.33,0.09,1.82,0.18,1.16,0.76,2.09,0.99,0.1,0.67,1.35,0.49,2.55,2.26,0.35
"CC(C)(O)CNc1ncc(-c2ccnc(Nc3ccncc3)n2)c(CC2CC2)n1 [VPS34 inhibitor 1 (Compound 19, PIK-III analogue)]",0.51,1.04,5.05,0.63,2.25,0.87,0.48,1.46,0.29,4.06,1.59,0.38,0.34,0.12,-0.02,0.5,-0.03,0.85,4.52,0.28
CCc1nc(-c2cccc(C)c2)c(-c2ccnc(NC(=O)c3ccccc3)c2)s1,0.24,0.26,0.38,-0.71,0.27,-0.03,0.93,0.28,0.2,0.24,0.93,1.03,1.53,0.61,0.22,0.22,0.98,0.24,0.43,0.22

# From the supplement of paper PMC9694430
